Experimental data taken from PubChem BioAssay.
The source made the active and inactive calls. Unless noted, how the calls were made is not given here.

How the values were obtained:
[1] = HepG2 liver cancer cell viability effects, profiling panel, resazurin fluorescence, 24 h, PK04 Diversity Set (AID 1172); settings: higher = more signal; further: test concentration not given here
[2] = basal S. cerevisiae growth modulation, no modifier, primary screen, OD600, strain BY4716, 24 h, basal condition (AID 1173); settings: OD600, 24 h, higher = more signal, called active from +8 up or from −8 down
[3] = MM1S myeloma cell viability, profiling panel, resazurin fluorescence, basal, 24 h, PK04 Diversity Set (AID 1174); settings: higher = more signal, called active from +8 up or from −8 down;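 further: MM1S multiple myeloma cell line; test concentration not given here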
[4] = molecular target: Dihydroorotate dehydrogenase (quinone), mitochondrial (Plasmodium falciparum (isolate 3D7)) (UniProt Q08210); assay: PfDHODH enzyme inhibitors, primary screen, biochemical, C-terminal His tag, absorbance 600 nm (AID 1175); settings: DCIP absorbance 600 nm, higher = more signal, called active from +8 up or from −8 down;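 further: recombinant parasite enzyme with a five histidine tag at its C terminus; test concentration not given here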
[5] = P. aeruginosa biofilm formation inhibitors, primary screen, strain PAO1, LB-PBS medium, absorbance 600 nm (AID 1176); further: test concentration not given here; settings: P. aeruginosa PAO1 growth/biofilm, A600, 12 h; higher = more signal
[6] = S. cerevisiae RM11-1a growth modifiers, primary screen, strain RM11-1a, OD600, basal, 24 h (AID 1177); settings: OD600, 24 h, higher = more signal, called active from +8 up or from −8 down;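 further: cultures grown under basal conditions with no added stressor; test concentration not given here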
[7] = E. coli acrAB mutant growth effects, primary screen, E. coli filamentation inducers, strain DRC39, OD650, 24 h (AID 1178); settings: higher = more signal, called active from +8 up or from −8 down;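 further: growth measured as culture turbidity by optical density at 650 nm; test concentration not given here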
[8] = E. coli acrAB mutant growth effects, primary screen, E. coli filamentation inducers, strain DRC39, OD650, 48 h (AID 1179);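 further: screen aims at cell division blockers that make cells filament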; settings: E. coli DRC39 delta-acrAB growth, higher = more signal, called active from +8 up or from −8 down
[9] = RPMI8226 myeloma cell viability, profiling panel, resazurin fluorescence, basal, 24 h, PK04 Diversity Set (AID 1180); settings: higher = more signal;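 further: RPMI8826 multiple myeloma cell line at 5000 cells per well; test concentration not given here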
[10] = molecular target: E3 ubiquitin-protein ligase XIAP (Homo sapiens) (UniProt P98170); assay: XIAP binders, primary screen, biophysical, small-molecule microarray, fluorescence 635 nm (AID 1181); settings: small-molecule microarray binding, higher = more signal;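 further: score merges 667 nm emission and signal to noise over triplicate slides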
Sequence of E3 ubiquitin-protein ligase XIAP (Homo sapiens) (P98170 whole entry, looked up): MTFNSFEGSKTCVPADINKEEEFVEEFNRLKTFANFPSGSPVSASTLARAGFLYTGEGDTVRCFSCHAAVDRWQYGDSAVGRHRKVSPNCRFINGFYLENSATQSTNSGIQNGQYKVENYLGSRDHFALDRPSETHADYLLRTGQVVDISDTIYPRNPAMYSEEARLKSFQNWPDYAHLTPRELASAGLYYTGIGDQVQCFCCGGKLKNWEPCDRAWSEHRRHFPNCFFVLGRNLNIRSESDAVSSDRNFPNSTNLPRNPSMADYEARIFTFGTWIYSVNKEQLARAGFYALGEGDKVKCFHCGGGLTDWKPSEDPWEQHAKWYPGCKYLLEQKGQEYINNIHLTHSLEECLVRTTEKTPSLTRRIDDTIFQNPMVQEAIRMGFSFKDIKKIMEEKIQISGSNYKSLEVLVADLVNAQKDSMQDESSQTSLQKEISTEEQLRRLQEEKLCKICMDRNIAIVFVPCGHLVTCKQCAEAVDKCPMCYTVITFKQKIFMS

Sequence of Dihydroorotate dehydrogenase (quinone), mitochondrial (Plasmodium falciparum (isolate 3D7)) (Q08210 whole entry, looked up): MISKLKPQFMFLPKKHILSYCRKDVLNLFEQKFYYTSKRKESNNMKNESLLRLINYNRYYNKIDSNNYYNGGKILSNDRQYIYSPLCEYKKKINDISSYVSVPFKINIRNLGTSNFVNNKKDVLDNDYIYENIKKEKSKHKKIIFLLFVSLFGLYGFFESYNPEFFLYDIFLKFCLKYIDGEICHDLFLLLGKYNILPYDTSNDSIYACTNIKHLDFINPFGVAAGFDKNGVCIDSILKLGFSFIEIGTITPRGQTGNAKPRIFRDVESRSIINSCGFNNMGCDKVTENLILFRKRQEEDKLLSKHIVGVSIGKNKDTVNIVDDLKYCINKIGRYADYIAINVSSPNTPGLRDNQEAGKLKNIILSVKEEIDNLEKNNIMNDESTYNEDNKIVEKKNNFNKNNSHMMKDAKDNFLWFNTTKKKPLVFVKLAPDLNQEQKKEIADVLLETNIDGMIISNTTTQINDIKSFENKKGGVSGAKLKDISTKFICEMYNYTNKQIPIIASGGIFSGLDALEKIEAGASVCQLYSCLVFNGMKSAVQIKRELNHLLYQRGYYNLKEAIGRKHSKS

SMILES	z-score [1]	z-score [2]	z-score [3]	composite z-score [4]	z-score [5]	z-score [6]	z-score [7]	z-score [8]	z-score [9]	composite z-score [10]
[N-]=[N+]=Nc1ccccc1[C@H]1OC(c2ccc(OCCCO)cc2)=N[C@@]1(CCS(=O)(=O)c1ccccc1)C(=O)O	0.181	-1.65 (inactive)	0.169 (inactive)	0.737 (inactive)	-0.319 (inactive)	-0.0777 (inactive)	2.08 (inactive)	0.499 (inactive)	0.438	0.143
O=C1C=CC(=O)[C@@H]2CC(COc3ccccc3)=C3[C@@H](CCc4ccccc4)OB(O)C[C@@H]3[C@H]12	-0.814	-6.89 (inactive)	-0.971 (inactive)	-2.68 (inactive)	0.212 (inactive)	-0.234 (inactive)	-0.569 (inactive)	-0.422 (inactive)	-0.664	0.0767
O=C1O[C@H](c2ccccc2)[C@H](c2ccccc2)N2[C@H]1[C@@H](C(=O)Nc1nc3ccccc3s1)[C@]1(C(=O)Nc3ccccc31)[C@H]2c1ccc(O)cc1	-0.166	-0.373 (inactive)	-2.72 (inactive)	0.192 (inactive)	1.18 (inactive)	-0.393 (inactive)	-0.797 (inactive)	-1.24 (inactive)	-2.81	-0.127
C=CCOC(=O)[C@@H]1[C@H]2C(=O)O[C@H](c3ccccc3)[C@H](c3ccccc3)N2[C@H](c2ccc(OCCOC(=O)[C@@H]3C[C@@H]4C(=O)N[C@@H](Cc5ccccc5)C(=O)N4[C@@H]3c3cccc(OCCO)c3)cc2)[C@@]12C(=O)Nc1ccc(I)cc12	0.134	1.94 (inactive)	0.375 (inactive)	-0.0168 (inactive)	2.17 (inactive)	2.94 (inactive)	0.421 (inactive)	-0.463 (inactive)	0.318	0.434
Cc1ccc(S[C@]2(C(=O)NC3CC3)CC(=O)N(C3CCCCC3)[C@@H]2c2ccc(CO)cc2I)cc1	0.57	-0.134 (inactive)	-0.232 (inactive)	1.44 (inactive)	0.475 (inactive)	0.537 (inactive)	0.738 (inactive)	0.377 (inactive)	-1.54	-0.13
CC(C)(C)N1CC=CC23O[C@@H]4C=CCOC(=O)[C@@H]4[C@H]2C(=O)N(CCCCCO)[C@@H]3C1=O (stereo not given in full)	-0.308	0.285 (inactive)	-0.728 (inactive)	-0.0531 (inactive)	0.0962 (inactive)	-0.0325 (inactive)	-1.09 (inactive)	-1.2 (inactive)	-0.867	0.333
CCCCC=C[C@@H](NC(=O)c1ccc(C(=O)OC)cc1)c1ccccc1	2.26	0.399 (inactive)	1.13 (inactive)	-0.543 (inactive)	-0.567 (inactive)	1.18 (inactive)	-0.0227 (inactive)	0.623 (inactive)	3.78	-0.145
COCC(=C=CC[C@H](O)c1ccc(OCCO)cc1)C[C@H](O)c1cc(Cl)cc(Cl)c1O	0.751	-18 (active)	0.668 (inactive)	-4.37 (inactive)	0.354 (inactive)	-22.1 (active)	1.43 (inactive)	1.27 (inactive)	0.708	0.0724
Cc1ccc([C@H]2C(C(=O)O)=C[C@@H](C)N2S(=O)(=O)c2ccc(C)cc2)cc1	-0.534	-0.704 (inactive)	-0.612 (inactive)	-0.377 (inactive)	-0.0322 (inactive)	-0.211 (inactive)	-0.654 (inactive)	-0.444 (inactive)	-1.52	0.254
CCN(CC)c1ccc(N2CC=CC34O[C@@H]5/C=C\CCCOC(=O)C5[C@H]3C(=O)N(C(CO)C(C)C)[C@@H]4C2=O)cc1 (stereo not given in full)	-0.211	0.282 (inactive)	-0.2 (inactive)	-0.952 (inactive)	-0.36 (inactive)	0.831 (inactive)	-0.0034 (inactive)	0.0801 (inactive)	-0.0389	0.336
COCCOC(=O)N1C(=O)[C@@]2(c3cc(C#CCCO)ccc31)[C@H](C(=O)NC[C@H](O)c1ccccc1)[C@H]1C(=O)O[C@H](c3ccccc3)[C@H](c3ccccc3)N1[C@@H]2c1ccc(O)cc1	0.816	0.562 (inactive)	0.858 (inactive)	1.34 (inactive)	0.29 (inactive)	1.36 (inactive)	1.01 (inactive)	0.887 (inactive)	1.04	-0.0126
COC(=O)[C@@]1(Cc2ccc(OC)cc2)[C@H]2c3cc(C(=O)N4CCCC4)n(Cc4cc(F)cc5c4OCOC5)c3C[C@H]2CN1C(=O)c1ccccc1	-1.47	0.433 (inactive)	-5.86 (inactive)	-0.607 (inactive)	0.687 (inactive)	-0.334 (inactive)	-1.32 (inactive)	-1.24 (inactive)	-3.53	0.389
C[N+](C)(C)CCCCCCNC(=O)[C@H]1C[C@H]2C(=O)N3CCC[C@H]3C(=O)N2[C@H]1c1ccc(O)cc1	0.202	-0.652 (inactive)	0.488 (inactive)	-2.18 (inactive)	2.48 (inactive)	-0.201 (inactive)	-0.834 (inactive)	-1.15 (inactive)	-0.603	0.127
CCOC(=O)C1=C[C@@H](CC)N(S(=O)(=O)c2ccc(C)cc2)[C@H]1c1ccccc1	-0.203	1.21 (inactive)	-0.666 (inactive)	-0.157 (inactive)	0.325 (inactive)	0.501 (inactive)	-0.823 (inactive)	-0.604 (inactive)	-1.05	0.289
COc1ccc(CCNC(=O)[C@@]2(c3ccc([N+](=O)[O-])cc3)CC(=O)N(CC34CC5CC(CC(C5)C3)C4)[C@@H]2c2ccc(CO)cc2)cc1	-1.86	-0.125 (inactive)	-2.58 (inactive)	0.682 (inactive)	1.61 (inactive)	0.526 (inactive)	-0.226 (inactive)	-0.281 (inactive)	-2.81	0.0073
CS(=O)(=O)CCOC(=O)C1=CC(c2ccc(CO)cc2)=CC(C2CC2)N(Cc2cc3c(cc2Br)OCO3)C=C1C(=O)OCCS(C)(=O)=O (stereo not given)	-0.311	-4.92 (inactive)	-2.7 (inactive)	-0.735 (inactive)	0.613 (inactive)	0.478 (inactive)	0.537 (inactive)	-0.75 (inactive)	-2.19	0.14
O=C1O[C@H](c2ccccc2)[C@H](c2ccccc2)N2[C@H]1[C@@H](C(=O)N1CCN(c3ncccn3)CC1)[C@]1(C(=O)Nc3ccccc31)[C@H]2c1ccc(OCCO)cc1	1.42	1.4 (inactive)	0.792 (inactive)	1.12 (inactive)	1.55 (inactive)	1.81 (inactive)	0.774 (inactive)	0.0049 (inactive)	0.368	0.109
O=C1O[C@@H](c2ccccc2)[C@@H](c2ccccc2)N2[C@@H](c3ccc(O)cc3)[C@]3(C(=O)Nc4ccc(C#CC5(O)CCCCCC5)cc43)[C@@H](C(=O)N3CCCCCCC3)[C@H]12	0.366	-0.479 (inactive)	-0.895 (inactive)	0.916 (inactive)	1.89 (inactive)	0.141 (inactive)	-0.284 (inactive)	0.38 (inactive)	-0.884	0.479
C=CCOC(=O)[C@H]1[C@@H]2C(=O)O[C@@H](c3ccccc3)[C@@H](c3ccccc3)N2[C@@H](c2ccc(OCCOC(=O)[C@@H]3C[C@@H]4C(=O)N5CCC[C@H]5C(=O)N4[C@@H]3c3ccc(O)cc3)cc2)[C@]12C(=O)Nc1ccccc12	0.196	0.865 (inactive)	0.841 (inactive)	-0.379 (inactive)	0.957 (inactive)	2.73 (inactive)	0.468 (inactive)	0.971 (inactive)	1.71	0.224
O=C1C2C=CC(C(O)c3cccs3)N(Nc3ccccc3F)C2C(=O)N1c1ccccc1 (stereo not given)	1.21	-1.3 (inactive)	0.982 (inactive)	0.609 (inactive)	0.574 (inactive)	-0.24 (inactive)	-0.0052 (inactive)	1.05 (inactive)	0.562	0.33
CC(C)c1ccc(NN2C(C(O)c3cccc(O)c3)C=CC3C(=O)N(c4ccccc4)C(=O)C32)cc1 (stereo not given)	-0.546	-0.914 (inactive)	-0.501 (inactive)	0.523 (inactive)	0.186 (inactive)	1.63 (inactive)	-0.0564 (inactive)	-0.063 (inactive)	-0.111	0.42
COc1cc2c(cc1O)C(C)N(Cc1cccc(OC(F)(F)F)c1)CC2 (stereo not given)	0.177	-0.713 (inactive)	-1.33 (inactive)	-1.44 (inactive)	-0.255 (inactive)	0.279 (inactive)	0.506 (inactive)	0.324 (inactive)	-0.622	0.427
CO[C@H]1O[C@H](CO)[C@@H](OC(=O)Nc2ccc3c(c2)OCO3)[C@H](OC(=O)Nc2ccccc2)[C@H]1OC(=O)Nc1ccccc1	-1.78	1.38 (inactive)	-3.14 (inactive)	1.15 (inactive)	-0.329 (inactive)	2.93 (inactive)	0.402 (inactive)	-0.728 (inactive)	-2.41	0.137
